# Screening results as filed in PubChem.
# KB-V1 cytotox – qHTS assay for MDR1-selective chemotherapeutics: Primary screen using the drug-selected MDR subline cells KB-V1 | KB-V1 MDR cells viability, CellTiter-Glo, 72 h | Potency, µM (doses to about 46.1 µM), actives largely listed as cytotoxic | 400,000 compounds, 3.4% hits | AID 1347076, 2019; also: potency is read from the fitted curve at half-maximal effect; % is scaled to controls: 0 for no effect and ±100 for the full control effect; nearly all actives have a fitted effect of over 60% in size
#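 Potencies derive from concentration-effect curves fitted to normalized luminescence (CellTiter-Glo) of KB-V1 cells treated for 72 h at 37 degrees C in phenol-red-free DMEM containing 10% FBS.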
# DRD3 antagonist – qHTS of D3 Dopamine Receptor Antagonist: qHTS | D(3) dopamine receptor (Homo sapiens), P35462 | D3R cells, DiscoveRx beta-arrestin luminescence, antagonist mode; hits give low values | max response, negative = inhibition, % | 360,000 compounds, 2.5% hits | AID 652054, 2013; in the data active = max response below about -50%; inconclusive = no clear call, values can overlap the other calls; also: % is scaled to controls: 0 for no effect and ±100 for the full control effect
# Target sequence (P35462 whole entry, looked up): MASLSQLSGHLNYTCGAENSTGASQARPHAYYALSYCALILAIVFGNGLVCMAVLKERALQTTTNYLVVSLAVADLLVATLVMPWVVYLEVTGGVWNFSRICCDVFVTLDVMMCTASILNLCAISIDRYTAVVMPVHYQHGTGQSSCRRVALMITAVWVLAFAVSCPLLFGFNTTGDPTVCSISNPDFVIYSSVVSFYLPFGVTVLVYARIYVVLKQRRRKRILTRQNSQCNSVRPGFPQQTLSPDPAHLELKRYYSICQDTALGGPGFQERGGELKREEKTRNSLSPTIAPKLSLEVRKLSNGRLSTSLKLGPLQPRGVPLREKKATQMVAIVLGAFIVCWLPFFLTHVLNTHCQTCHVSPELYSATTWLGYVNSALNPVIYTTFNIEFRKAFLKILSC
#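 Cells plated overnight at 1500 cells/well, then exposed to library compounds with dopamine controls for 90 minutes at 37 degrees C. DiscoveRx reagent added for 30–60 minutes at room temperature; luminescence read, quantitative HTS format.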
# KB-3-1 cytotox – qHTS assay for MDR1-selective chemotherapeutics: Primary screen using the parental adenocarcinoma cell KB-3-1 | KB-3-1 viability, CellTiter-Glo ATP luminescence, 72 h | Potency, µM (top dose mostly 46.1 µM), most hits filed as cytotoxic | 400,000 compounds, 1.4% hits | AID 1347075, 2019; also: potency is read from the fitted curve at half-maximal effect; % is scaled to controls: 0 for no effect and ±100 for the full control effect; nearly all actives have a fitted effect of over 60% in size
#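 Screening of KB-3-1 cells (DMEM, 10% FBS, phenol-red free) ran from lowest to highest compound concentration; after 72 h at 37 °C viability was read luminescently and curves fitted.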
# SW480 rerep – A quantitative high throughput screen for small molecules that induce DNA re-replication in SW480 colon adenocarcinoma cells; Potency, µM (series often up to 46.1 µM), without a hit: top-dose re-replication activation, most hits filed as activators; 340,000 compounds, 1.8% hits; SW480 DNA re-replication, Hoechst DNA content imaging, 48 h; also: potency is read from the fitted curve at half-maximal effect; % of control where 0% means no effect; nearly all actives have a fitted effect of over 55% in size
#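 DNA re-replication was detected as more nuclei of elevated Hoechst intensity after 48 hr exposure to compound (23 nL pinned per well of 250 cells).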
# MCF10A rerep – A quantitative high throughput screen for small molecules that induce DNA re-replication in MCF 10a normal breast cells; Potency, µM (highest dose often 46.1 µM), for the others: top-dose activity, positive = re-replication, usual class: activators; MCF 10A DNA re-replication, Hoechst nuclear intensity, 48 h; 350,000 compounds, 2.9% hits; also: potency is read from the fitted curve at half-maximal effect; % of control where 0% means no effect; nearly all actives have a fitted effect of over 50% in size
# DRD3 agonist – qHTS of D3 Dopamine Receptor Agonist: qHTS; D3R DiscoveRx beta-arrestin cells, luminescence, 90 min; max activation, %; 410,000 compounds, 0.58% hits; AID 652048, 2013; in the data active = max activation above about 30%; also: 0% is about no effect
#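 Agonist-mode cell screen: cells plated at 1500/well and incubated overnight at 37 °C, then exposed to library compounds for 90 min at 37 °C. Detection reagent was added for 30–60 min at room temperature, and luminescence was read.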
# * marks the source's active call; other numbers are inactive results; i = inactive; u = inconclusive; x = not tested or not shown; ! = not active in a repeat. The list is not random: actives were taken first. Their share in the collection is about 8.9%. Unless noted, calls follow the shape of the dose curve; as a rule, active = well fitted curve in the direction sought with a large enough effect; inconclusive = small, poorly fitted or top-dose-only effect, or another doubt; inactive = no such curve, though single readings can be large; an effect the other way counts as inactive or inconclusive.
SMILES,KB-V1 cytotox,DRD3 antagonist,KB-3-1 cytotox,SW480 rerep,MCF10A rerep,DRD3 agonist
CCOc1ccc(CN(C)CC(=O)Nc2ccc([N+](=O)[O-])cc2Cl)cc1,16.4µM*,59.7,i,4.2%,8.0%,3.2
COc1ccc(CCNc2c3ccccc3nc3ccccc23)cc1OC,u,-3.0,u,0.92µM*,6.51µM*,-5.8
CC(=O)NC(CC(=O)Nc1ccc(S(=O)(=O)N2CCCC2)cc1)c1ccccc1 (configuration not stated),i,u,i,-1.3%,-3.3%,-2.8
Cc1ccc(CNCc2ccccc2Cl)cc1,i,-67.4*,i,-2.6%,1.8%,-13.4
Cc1ccc(S(=O)(=O)c2nnn3c2nc(NC(C)c2ccccc2)c2sccc23)cc1 (configuration not stated),i,x,i,x,x,-14.2
COc1ccc(-c2cc(=O)[nH]c(=S)[nH]2)cc1,u,-50.2*,i,-0.7%,3.9%,6.0
C=Cc1ncc(OC)c2c1[nH]c1ccccc12,i,-8.3,5.8µM*,u,u,1.1
COc1ccccc1N1CCN(C(=O)C(CCSC)NS(=O)(=O)c2ccc3c(c2)oc(=O)n3C)CC1 (configuration not stated),i,x,i,x,x,-7.2
Cc1cccc2cc(C#N)c(N3CCN(C)CC3)nc12,i,-71.8*,i,-10.1%,10.6%,-8.0
CC1CCN(c2ccc(C(=O)NCCc3ccccc3)cn2)CC1,13µM*,u,i,9.7%,10.7%,-12.2
O=C(c1sc2ccccc2c1Cl)N(Cc1ccccc1)C1CCS(=O)(=O)C1 (configuration not stated),20.6µM*,29.0,i,1.4%,3.2%,-2.7
CCOc1ccc(N2CC(NC(=O)c3ccc4c(c3)OCO4)CC2=O)cc1 (configuration not stated),x,x,x,x,x,5.7
CCn1ncc(/C=C/C(=O)Nc2c(C)nn(Cc3ccc(Cl)cc3Cl)c2C)c1C,i,21.9,i,10.3µM*,4.1%,-15.3
Cc1cccc(NC(=O)CC2C(=O)NC3CCCCC3N2C(=O)c2ccccc2Cl)c1 (configuration not stated),i,5.6,i,-7.5%,0.7%,7.4
O=C(CSc1nc2c([nH]c3ccccc32)c(=O)n1-c1ccc(Cl)cc1)NC1CCCCC1,u,x,i,x,x,1.9
Cc1cccc(N2CC(C(=O)Nc3ccc(S(=O)(=O)N4CCCCC4)cc3)CC2=O)c1C (configuration not stated),i,17.0,i,7.6%,13µM*,-7.4
CCOc1ccccc1NC(=O)Nc1ccc2c(c1)OCO2,i,4.8,i,-3.3%,14.2%,-0.3
Cc1ccc(C(=O)N2CC3(C(C)C)CN(C(=O)c4ccc(C)cc4)CC(C(C)C)(C2)C3=O)cc1,i,5.6,i,0.5%,4.8%,4.4
O=C(c1ccc(F)cc1)N1C2CCC1CC(O)(c1ccc(F)cc1)C2 (configuration not stated),i,-54.2*,i,-0.3%,5.0%,-10.2
N#Cc1ccccc1Cn1c(SCC(=O)NCc2ccccc2)nc2ccccc21,i,x,i,x,x,-0.6
CCCC1=Nc2cc(C(=O)NCCOC)ccc2Sc2ccccc21,x,x,x,x,x,-16.3
CCC(C)Sc1ccc(-c2nc3ccc(C)cn3c2NCc2ccccc2)cc1OC (configuration not stated),u,45.5,i,u,6.51µM*,9.1
Cc1ccc(NC(=S)NC(NC(=O)c2ccccc2)C(Cl)(Cl)Cl)c(C)c1 (configuration not stated),16.4µM*,-25.5,u,3.8%,u,-19.0
CCN(CC)c1ccc(NC(=O)c2cccc(C)c2)cc1S(=O)(=O)Nc1ccccc1OC,u,-20.5,i,x,0.5%,3.7
Cn1c(=NC(=O)CCl)sc2ccccc21,u,0.1,i,u,14.6µM*,-2.5
SMILES,KB-V1 cytotox,DRD3 antagonist,KB-3-1 cytotox,SW480 rerep,MCF10A rerep,DRD3 agonist
CCOC(=O)c1cc(-c2ccccc2)nn1CCC#N,i,5.7,i,-6.9%,10.6%,-1.8
Cc1cccc(OCc2occc2C(=O)Nc2cccc(-n3cnnn3)c2)c1,i,13.8,i,-0.6%,0.6%,3.5
CC1=CC(C)(C(Cl)(Cl)Cl)C(C)=CC1=NO (configuration not stated),i,-55.1*,i,x,x,-10.2
CCCOc1ccc(C2C3=C(Nc4nc(N)[nH]c(=O)c42)c2ccccc2C3=O)cc1 (configuration not stated),i,-55.0*,u,-12.7%,2.8%,-8.6
COc1cc(Cl)c(C)cc1NC(=O)CCn1c(=O)c2cccn2c2cccnc21,x,x,x,x,x,7.3
Cc1ccc(OCCSc2nc3ccccc3n2CC(=O)N2CCCCC2)c(C)c1,11.6µM*,x,u,x,x,3.4
Cc1ccc(NC(=O)c2ccccc2NS(=O)(=O)c2ccc(Cl)s2)cc1S(=O)(=O)N1CCOCC1,20.6µM*,-16.7,i,1.9%,7.31µM*,-5.1
COc1ccc(S(=O)(=O)NCc2cccnc2)cc1NC(=O)c1ccc(Cl)cc1,u,0.0,i,-6.7%,3.6%,-0.4
COC(=O)c1c(NC(=O)/C=C/c2ccco2)sc2c1CCC2,i,14.3,i,2.4%,u,-7.4
Cc1cc(SCC(=O)N/N=C/c2ccc(O)cc2O)nc2ccccc12,i,22.4,u,11.6µM*,18.3%,11.4
C=CCc1cccc(/C=N/NC(=O)CNc2ccccc2OC)c1O,u,0.2,u,16.4µM*,u,8.2
CCOc1ccc2ncc3c(-c4cccc(OC)c4)nn(-c4ccccc4)c3c2c1,i,x,i,x,x,3.8
c1ccc(-n2nnnc2-c2cnc(-c3ccncc3)nc2-c2cccs2)cc1,u,-13.4,i,-8.7%,-0.9%,-8.3
Cc1ccc(-n2nc3c(=O)n(C(C)C(=O)NCc4ccc(Cl)cc4)nc(C)c3c2C)cc1 (configuration not stated),i,3.3,8.2µM*,-1.2%,0.1%,-3.5
